Measured values from PubChem BioAssay.
The source made the active and inactive calls. Unless noted, no rule for the calls is given here.

How the values were obtained:
[1] = test system: Wnt5a (protein binding on small-molecule microarray); experiment: small molecules binding Wnt5a protein – biophysical, small-molecule microarray, 635/667 nm fluorescence, primary screen (AID 1142); details: 635 nm fluorescence, higher = more signal;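 also: fluorescence read at 667 nm with signal to noise per printed feature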
[2] = ATP-based viability of Huh7 replicon cells – cell-based, CellTiter-Glo luminescence, basal, 48 h, cytotoxicity control for HCV replication inhibitor project, primary screen (AID 1143); details: higher = more signal, called active from +8 up or from −8 down;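 also: Huh7 hepatoma cells carrying a hepatitis C replication reporter with no stimulus; test concentration not given here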
[3] = Pseudomonas biofilm growth suppression – PAO1 strain, BacTiter-Glo luminescence, LB-PBS, primary screen (AID 1144); details: P. aeruginosa PAO1 biofilm, 12 h, higher = more signal
[4] = basal CRE-LacZ reporter activity in PC12 – cell-based, unstimulated, primary screen (AID 1145); details: no forskolin, luminescence, 4.5 h, higher = more signal, called active from +8 up or from −8 down
[5] = forskolin-driven CRE-LacZ activity in PC12 – cell-based, CRE-LacZ reporter, forskolin-stimulated, primary screen (AID 1146); details: luminescence, 4.5 h, higher = more signal, called active from +8 up or from −8 down;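 also: PC12 cells with 6xCRE LacZ reporter stimulated by forskolin 10 µM; beta-galactosidase reporter signal reflecting CREB driven transcription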
[6] = molecular target: Streptavidin (Streptomyces avidinii) (UniProt P22629); experiment: compounds binding control protein streptavidin – biophysical, small-molecule microarray, 635/667 nm fluorescence, artefact control for SMM compound annotation, primary screen (AID 1147); details: higher = more signal;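 also: signal reflects streptavidin binding to arrayed compounds as a control protein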
[7] = probe aInhba binding on compound microarray – biochemical, small-molecule microarray, 635/667 nm fluorescence, primary screen (AID 1148); details: higher = more signal;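 also: score merges 667nm spot fluorescence with signal-to-noise for antibody binding to printed compounds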
Torsin-1A (Homo sapiens) [8] = molecular target: Torsin-1A (Homo sapiens) (UniProt O14656); experiment: TOR1A wild-type binding on microarray – cell lysate, small-molecule microarray, lysate, 635/667 nm, primary screen (AID 1149); details: COS7 hTOR1A-WT lysate, 635 nm fluorescence, higher = more signal
Torsin-1A (Homo sapiens) [9] = molecular target: Torsin-1A (Homo sapiens) (UniProt O14656); experiment: torsin A mutant lysate binding on microarrays – cell lysate, small-molecule microarray, COS7 lysate, 635/667 nm fluorescence, primary screen (AID 1150); details: COS7 hTOR1A mutant lysate, 635 nm fluorescence, higher = more signal;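 also: score pools 667 nm emission and signal to noise measuring lysate protein binding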
[10] = test system: Sonic hedgehog protein (Shh); experiment: Sonic hedgehog microarray binding compounds – biochemical, small-molecule microarray, 635/667 nm fluorescence, primary screen (AID 1151); details: 635 nm fluorescence, higher = more signal;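 also: Shh protein binding to compounds spotted on small-molecule microarray slides; score combines spot fluorescence intensity with signal-to-noise across triplicate slides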
[11] = optical density shifts of acrAB sulA E. coli – strain DRC41, OD650, 48 h, E. coli filamentation inducer project, primary screen (AID 1152); details: higher = more signal, called active from +8 up or from −8 down;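 also: E. coli MC1000 strain DRC41 lacking acrAB efflux pump and sulA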
[12] = probe aLefty1 binding on compound microarray – biochemical, small-molecule microarray, 635/667 nm fluorescence, primary screen (AID 1153); details: higher = more signal;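 also: score merges spot fluorescence with signal-to-noise ratio from the scanned slide images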
[13] = plasmodial surface anion channel blockers, osmotic lysis – cell-based, P. falciparum Indochina, OD700, 1 h, primary screen (AID 1154); details: P. falciparum Indochina infected RBC osmotic lysis, higher = more signal, called active from +8 up or from −8 down
[14] = plasmodial surface anion channel blockers, osmotic lysis – cell-based, P. falciparum Indochina, OD700, 2 h, primary screen (AID 1155);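 also: lysis reports solute entry through the parasite surface anion channel PSAC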; details: P. falciparum Indochina infected erythrocytes, higher = more signal, called active from +8 up or from −8 down
[15] = changes in parasitized red cell lysis, either direction – P. falciparum Indochina, OD700, 3 h, PSAC antagonist project, primary screen (AID 1156); details: P. falciparum-infected erythrocytes, osmotic lysis, higher = more signal, called active from +8 up or from −8 down
[16] = plasmodial surface anion channel blockers, osmotic lysis – cell-based, P. falciparum Indochina, OD700, 18 h, primary screen (AID 1157); details: P. falciparum Indochina infected erythrocytes, osmotic lysis OD700, 18 h; higher = more signal, called active from +8 up or from −8 down
[17] = S6 kinase pathway phospho-S6 level changes – cell-based, A549, cytoblot, luminescence, serum-stimulated, primary screen (AID 1158); details: 5 h, higher = more signal;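 also: serum-stimulated A549 lung adenocarcinoma cells; signal is phosphorylated S6 detected by cytoblot immunostaining with HRP secondary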
[18] = molecular target: NADPH oxidase 2 (Homo sapiens) (UniProt P04839); experiment: compounds shifting NOX2 Amplex Red fluorescence – cell-based, HEK293-NOX2, PMA-stimulated, NOX inhibitor project, primary screen (AID 1159); details: 45 min, higher = more signal, called active from +8 up or from −8 down; also: test concentration not given here
[19] = molecular target: NADPH oxidase 4 (Homo sapiens) (UniProt Q9NPH5); experiment: compounds shifting NOX4 Amplex Red fluorescence – cell-based, HEK293-NOX4, tetracycline-induced, NOX inhibitor project, primary screen (AID 1160); details: HEK293-NOX4, Amplex Red H2O2 fluorescence, 45 min; higher = more signal, called active from +8 up or from −8 down
[20] = molecular target: NADPH oxidase 5 (Homo sapiens) (UniProt Q96PH1); experiment: compounds shifting NOX5 Amplex Red fluorescence – cell-based, HEK293-NOX5, NOX inhibitor project, primary screen (AID 1161); details: HEK293-NOX5, ionomycin, 45 min, higher = more signal
NADPH oxidase 5 (Homo sapiens), sequence (Q96PH1 whole entry, looked up): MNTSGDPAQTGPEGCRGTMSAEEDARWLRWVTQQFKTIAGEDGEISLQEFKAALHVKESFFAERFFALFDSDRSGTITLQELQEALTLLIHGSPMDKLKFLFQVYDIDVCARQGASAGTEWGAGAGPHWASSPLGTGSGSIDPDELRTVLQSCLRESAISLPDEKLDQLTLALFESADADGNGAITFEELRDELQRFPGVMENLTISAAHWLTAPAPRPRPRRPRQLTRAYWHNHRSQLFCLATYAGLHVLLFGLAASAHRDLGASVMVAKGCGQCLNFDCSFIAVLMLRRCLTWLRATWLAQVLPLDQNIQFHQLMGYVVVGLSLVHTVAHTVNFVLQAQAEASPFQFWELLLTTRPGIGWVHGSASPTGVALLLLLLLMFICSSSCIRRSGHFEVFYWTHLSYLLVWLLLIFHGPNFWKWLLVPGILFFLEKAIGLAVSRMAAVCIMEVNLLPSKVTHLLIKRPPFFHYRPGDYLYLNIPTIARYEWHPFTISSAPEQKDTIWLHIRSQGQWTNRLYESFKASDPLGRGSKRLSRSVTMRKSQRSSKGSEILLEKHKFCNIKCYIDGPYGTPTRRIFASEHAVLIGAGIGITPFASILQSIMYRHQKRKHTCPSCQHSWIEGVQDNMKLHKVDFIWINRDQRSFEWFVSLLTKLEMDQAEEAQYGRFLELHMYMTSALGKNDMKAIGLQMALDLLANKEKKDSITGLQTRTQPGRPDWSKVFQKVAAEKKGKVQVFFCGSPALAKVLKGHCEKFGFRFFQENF

NADPH oxidase 4 (Homo sapiens), sequence (Q9NPH5 whole entry, looked up): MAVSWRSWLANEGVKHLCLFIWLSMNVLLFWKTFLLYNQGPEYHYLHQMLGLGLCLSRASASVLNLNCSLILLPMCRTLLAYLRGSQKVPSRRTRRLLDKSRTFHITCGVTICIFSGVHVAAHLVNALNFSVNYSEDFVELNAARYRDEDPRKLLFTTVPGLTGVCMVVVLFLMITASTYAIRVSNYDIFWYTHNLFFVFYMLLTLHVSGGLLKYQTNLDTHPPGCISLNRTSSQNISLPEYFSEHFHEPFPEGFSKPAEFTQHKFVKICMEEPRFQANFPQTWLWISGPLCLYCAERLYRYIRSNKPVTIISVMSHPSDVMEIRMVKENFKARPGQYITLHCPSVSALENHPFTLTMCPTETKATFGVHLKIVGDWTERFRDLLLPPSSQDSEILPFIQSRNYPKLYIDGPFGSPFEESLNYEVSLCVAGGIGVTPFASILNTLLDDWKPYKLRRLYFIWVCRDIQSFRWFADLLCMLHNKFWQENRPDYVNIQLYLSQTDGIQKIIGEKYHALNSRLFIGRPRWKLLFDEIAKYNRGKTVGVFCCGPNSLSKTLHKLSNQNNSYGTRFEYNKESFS
NADPH oxidase 2 (Homo sapiens), sequence (P04839 whole entry, looked up): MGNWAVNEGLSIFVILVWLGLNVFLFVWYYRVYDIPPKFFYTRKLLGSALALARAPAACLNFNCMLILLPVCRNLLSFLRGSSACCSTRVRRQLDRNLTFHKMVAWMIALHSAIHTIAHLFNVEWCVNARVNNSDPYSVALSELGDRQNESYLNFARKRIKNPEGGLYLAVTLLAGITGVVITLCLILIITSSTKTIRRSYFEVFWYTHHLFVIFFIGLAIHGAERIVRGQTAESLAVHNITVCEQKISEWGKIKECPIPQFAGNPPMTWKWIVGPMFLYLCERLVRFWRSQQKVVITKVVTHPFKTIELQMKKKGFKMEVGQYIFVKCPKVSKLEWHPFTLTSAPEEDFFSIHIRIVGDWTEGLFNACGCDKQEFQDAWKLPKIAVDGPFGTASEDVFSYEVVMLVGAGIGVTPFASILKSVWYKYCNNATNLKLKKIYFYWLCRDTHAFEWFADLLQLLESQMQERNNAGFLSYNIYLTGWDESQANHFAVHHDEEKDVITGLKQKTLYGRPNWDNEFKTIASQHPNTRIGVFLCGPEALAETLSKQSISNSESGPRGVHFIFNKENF
Streptavidin (Streptomyces avidinii), sequence (P22629 whole entry, looked up): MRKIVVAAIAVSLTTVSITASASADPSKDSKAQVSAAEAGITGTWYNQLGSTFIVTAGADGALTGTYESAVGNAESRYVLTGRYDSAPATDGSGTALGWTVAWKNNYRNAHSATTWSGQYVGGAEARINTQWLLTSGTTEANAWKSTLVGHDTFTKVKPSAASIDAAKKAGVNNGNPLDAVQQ
Torsin-1A (Homo sapiens), sequence (O14656 whole entry, looked up): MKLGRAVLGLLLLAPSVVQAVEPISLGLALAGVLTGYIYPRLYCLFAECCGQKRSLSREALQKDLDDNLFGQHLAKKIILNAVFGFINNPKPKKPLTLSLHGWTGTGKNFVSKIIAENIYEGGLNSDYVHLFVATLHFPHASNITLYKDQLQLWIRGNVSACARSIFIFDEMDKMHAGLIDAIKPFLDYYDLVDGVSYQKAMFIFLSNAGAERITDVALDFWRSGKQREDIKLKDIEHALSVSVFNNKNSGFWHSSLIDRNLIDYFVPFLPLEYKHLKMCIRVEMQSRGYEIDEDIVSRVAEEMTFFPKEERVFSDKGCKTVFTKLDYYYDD

| SMILES | composite z-score [1] | z-score [2] | z-score [3] | z-score [4] | z-score [5] | composite z-score [6] | composite z-score [7] | composite z-score (Torsin-1A (Homo sapiens) [8]) | composite z-score (Torsin-1A (Homo sapiens) [9]) | composite z-score [10] | z-score [11] | composite z-score [12] | z-score [13] | z-score [14] | z-score [15] | z-score [16] | z-score [17] | z-score [18] | z-score [19] | z-score [20] |
| --- | --- | --- | --- | --- | --- | --- | --- | --- | --- | --- | --- | --- | --- | --- | --- | --- | --- | --- | --- | --- |
| COCC1C2CC[C@H]3C(OCc4ccc(OC)cc4)OC[C@]4(C)[C@H]3C2=C(CN4C(=O)OC(C)(C)C)[C@H](C)C1COC (stereo not given in full) | 0.261 | -2.88 (inactive) | 0.413 (inactive) | -0.185 (inactive) | -0.0287 (inactive) | 2.08 | -0.321 | 0.187 | 0.255 | 0.298 | -1.23 (inactive) | -0.302 | 3.68 (inactive) | -0.556 (inactive) | 0.308 (inactive) | -2.05 (inactive) | 2.25 | -1.53 (inactive) | -1.89 (inactive) | -2.99 |
| COc1ccc(C#Cc2ccc3c(c2)[C@]2(C(=O)N3)[C@H](c3ccc(OCCO)cc3)N3[C@H](c4ccccc4)[C@H](c4ccccc4)OC(=O)[C@H]3[C@@H]2C(=O)N2CCc3cc(OC)c(OC)cc3C2)cc1 | 1.04 | -0.632 (inactive) | -0.221 (inactive) | 0.478 (inactive) | 0.198 (inactive) | 1.83 | -0.308 | 0.394 | 0.722 | 2.15 | -0.433 (inactive) | -0.261 | 3.24 (inactive) | 2.77 (inactive) | 1.15 (inactive) | 1.1 (inactive) | -0.298 | 0.661 (inactive) | 0.621 (inactive) | 0.27 |
| Nc1cc(Br)ccc1C(=O)O | 0.0415 | 0.389 (inactive) | 0.0538 (inactive) | 0.209 (inactive) | -0.929 (inactive) | 0.689 | -0.0719 | 0.136 | 0.474 | 0.0009 | 0.813 (inactive) | 0.139 | -0.319 (inactive) | 0.371 (inactive) | -0.611 (inactive) | 0.0089 (inactive) | 0.265 | 0.0525 (inactive) | -0.204 (inactive) | 0.142 |
| [N-]=[N+]=Nc1ccccc1C[C@]1(C(=O)O)N=C(c2ccc(OCCCO)cc2)O[C@H]1c1ccccc1 | 0.0269 | -0.218 (inactive) | -0.54 (inactive) | 2.53 (inactive) | -0.522 (inactive) | 0.261 | 0.189 | 1.05 | 1.45 | -0.536 | 0.174 (inactive) | -0.007 | 18.4 (active) | 2.83 (inactive) | 1.35 (inactive) | 0.589 (inactive) | -0.138 | 0.22 (inactive) | 0.818 (inactive) | 0.857 |
| C=CCNC(=O)[C@@H]1[C@H]2C(=O)O[C@H](c3ccccc3)[C@H](c3ccccc3)N2[C@H](c2ccc(O)cc2)[C@@]12C(=O)N(C(=O)OCCOC)c1ccc(C#CCCO)cc12 | 0.905 | -0.2 (inactive) | 0.171 (inactive) | -0.337 (inactive) | 0.243 (inactive) | 0.945 | 0.198 | 0.463 | 0.235 | 2.07 | -0.181 (inactive) | 0.0911 | 2.22 (inactive) | 0.517 (inactive) | 0.0855 (inactive) | 0.121 (inactive) | 0.0918 | 0.982 (inactive) | 0.194 (inactive) | 1.06 |
| COc1cc2c(cc1O)C(c1cccs1)N(Cc1sc3ccccc3c1Cl)CC2 (stereo not given) | 0.702 | -2.5 (inactive) | 0.546 (inactive) | -0.141 (inactive) | 0.93 (inactive) | 1.64 | 0.122 | 1.43 | 1.56 | 0.953 | -1.49 (inactive) | 0.0479 | 10.4 (active) | 3.63 (inactive) | -0.333 (inactive) | 2.24 (inactive) | -0.511 | -3.92 (inactive) | -2.48 (inactive) | -3.48 |
| C=CCNC(=O)[C@H]1[C@@H]2C(=O)O[C@@H](c3ccccc3)[C@@H](c3ccccc3)N2[C@@H](c2ccc(OCCO)cc2)[C@]12C(=O)Nc1ccc(C#CCNC(N)=O)cc12 | 0.314 | -0.384 (inactive) | -0.78 (inactive) | 0.559 (inactive) | 0.123 (inactive) | 0.756 | 0.0857 | 0.207 | 0.125 | 1.61 | -0.0661 (inactive) | 0.0809 | 2.59 (inactive) | 1.36 (inactive) | 1.42 (inactive) | 0.563 (inactive) | 0.326 | 1.91 (inactive) | 0.286 (inactive) | -0.621 |
| C=CCC(OC(C)=O)[C@@H]1[C@@H](N(Cc2ccc(-c3cccc(C(F)(F)F)c3)o2)C(=O)c2cccc3ccccc23)c2cc(OCCCO)ccc2N1C(=O)Cc1ccc(OC)cc1 (stereo not given in full) | -0.307 | -2.29 (inactive) | 0.302 (inactive) | -0.593 (inactive) | 0.0843 (inactive) | -0.551 | -0.102 | -0.577 | 0.264 | 0.439 | 0.386 (inactive) | -0.0818 | 1.62 (inactive) | 0.753 (inactive) | 1.94 (inactive) | 0.702 (inactive) | 0.461 | -3.21 (inactive) | -1.73 (inactive) | -1.49 |
